# Assay results: the supplement of paper PMC8007513
# Structures can show the parent of a compound that is named as a salt. ± gives the standard error. In all, about 1,300 compounds went through this assay and about 75 (6%) showed an effect of 50% or more. Shown is part of a subset that was picked to be rich in strong results.
# System: Trichoderma virens ATCC 9645
# Experiment: growth yield (OD600) relative to untreated control; higher = less growth inhibition
# Settings: compound concentration: 100 uM
# How it was run: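 A biocide at 200 ng ml^−1 was co-applied to some wells, and library compounds were present in all test wells at 100 μM final. The wells held 100 μl of Trichoderma virens ATCC 9645 spores at 15,000 spores ml^−1 in potato dextrose broth, grown at 30 °C in 96-well plates, with OD600 read at 40 h and 72 h. Results are relative growth against the control without either agent, averaged across duplicate screens.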
compound,measurement,setting,value
COc1ccc(C(=O)c2ccccc2)c(O)c1 [Oxybenzone],growth yield,40 h,53.8 ± 4.3%
same,growth yield,72 h,62.9%
Oc1c(I)cc(Cl)c2cccnc12 [Clioquinol],growth yield,40 h,18.3 ± 7.8%
same,growth yield,72 h,12.9 ± 5.3%
CN[C@@H]1[C@H](O[C@H]2[C@H](O[C@H]3[C@H](O)[C@@H](O)[C@H](NC(=N)N)[C@@H](O)[C@@H]3NC(=N)N)O[C@@H](C)[C@]2(O)CO)O[C@@H](CO)[C@H](O)[C@H]1O [Dihydrostreptomycin sulfate],growth yield,40 h,96.9%
same,growth yield,72 h,98%
C[C@@H]1CCC[C@H](C)N1NC(=O)c1ccc(Cl)c(S(N)(=O)=O)c1 [Clopamide],growth yield,40 h,99.6 ± 1.8%
same,growth yield,72 h,103 ± 3%
Clc1ccc2c(c1)CCc1cccnc1C2=C1CCNCC1 [Desloratadine],growth yield,40 h,106 ± 6.8%
same,growth yield,72 h,105 ± 4.8%
C[C@]1(Cn2ccnn2)[C@H](C(=O)O)N2C(=O)C[C@H]2S1(=O)=O [Tazobactam],growth yield,40 h,98.96 ± 0.79%
same,growth yield,72 h,96.8 ± 1.4%
CCC1NC(=O)c2cc(S(N)(=O)=O)c(Cl)cc2N1 (stereo not drawn) [Quinethazone],growth yield,40 h,114 ± 1.4%
same,growth yield,72 h,107 ± 1.1%
NS(=O)(=O)c1cc2c(cc1C(F)(F)F)NCNS2(=O)=O [Hydroflumethiazide],growth yield,40 h,102 ± 2.4%
same,growth yield,72 h,100 ± 3.1%
CNC(=O)c1c(I)c(C(=O)NCC(=O)Nc2c(I)c(C(=O)O)c(I)c(C(=O)NCCO)c2I)c(I)c(N(C)C(C)=O)c1I [Ioxaglic acid],growth yield,40 h,105 ± 5.2%
same,growth yield,72 h,101 ± 2.2%
COc1ccnc(C[S+]([O-])c2nc3cc(OC(F)F)ccc3[nH]2)c1OC (stereo not drawn) [Pantoprazole sodium],growth yield,40 h,88.2 ± 6.2%
same,growth yield,72 h,94 ± 3.8%
CC(=O)Nc1ccc(CC(=O)O)cc1 [Actarit],growth yield,40 h,106 ± 5.4%
same,growth yield,72 h,102 ± 3.4%
Cc1cc(/C=C/c2ccc3cc(N(C)C)ccc3[n+]2C)c(C)n1-c1ccccc1 [Pyrvinium pamoate],growth yield,40 h,124 ± 20%
same,growth yield,72 h,114 ± 12%
CCN(CC)CCNc1ccc(CO)c2sc3ccccc3c(=O)c12 [Hycanthone],growth yield,40 h,118 ± 4.1%
same,growth yield,72 h,114.7 ± 0.63%
CCCCC(CC)CNC(=N)NC(=N)NCCCCCCNC(=N)NC(=N)NCC(CC)CCCC (stereo not drawn) [Alexidine dihydrochloride],growth yield,40 h,1.91 ± 0.32%
same,growth yield,72 h,1.89 ± 0.63%
CCN1CCC[C@H]1CNC(=O)c1c(OC)ccc(Br)c1OC [Remoxipride Hydrochloride],growth yield,40 h,101 ± 1.9%
same,growth yield,72 h,101.8 ± 0.94%
O=c1oc2ccccc2c(O)c1Cc1c(O)c2ccccc2oc1=O [Dicumarol],growth yield,40 h,94 ± 0.95%
same,growth yield,72 h,92.4 ± 0.94%
CCC[C@H](N[C@@H](C)C(=O)N1[C@H](C(=O)O)C[C@@H]2CCCC[C@@H]21)C(=O)OCC [Perindopril],growth yield,40 h,101 ± 3.5%
same,growth yield,72 h,96.9 ± 2.5%
COc1ccc(C(=O)c2ccccc2O)c(O)c1 [Dioxybenzone],growth yield,40 h,22.2%
same,growth yield,72 h,45.1 ± 2.7%
CCCCOC(=O)c1ccc(N)cc1 [Butamben],growth yield,40 h,66.9 ± 1.8%
same,growth yield,72 h,73 ± 2.5%
